The source of these data is PubChem BioAssay (NCATS).

A number with no mark means an inactive call. Records with an inconclusive call do not appear. Active and inactive are the calls of the source. Calls follow the shape of the dose curve; as a rule, active = well fitted curve in the direction sought with a large enough effect; inconclusive = small, poorly fitted or top-dose-only effect, or another doubt; inactive = no such curve, though single readings can be large; an effect the other way counts as inactive or inconclusive.

In experiment [1] the target is Glutathione peroxidase 1 (Homo sapiens) (UniProt P07203). In words: Primary qHTS Assay for Inhibitors of Recombinant Selenoprotein Glutathione Peroxidase 1 (GPX1) (AID 1845191). Also: nearly all actives have a fitted effect of over 65% in size. As to activity, negative = inhibition: % is scaled to controls: 0 for no effect and ±100 for the full control effect. Summed up:
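GR-coupled assay: compounds preincubated 30 min at room temperature with GPX1, then reaction started with CHP; final 10 nM GPX1, 1 mM GSH, 0.5 mM CHP, 0.5 mM NADPH, 100 nM GR, 0.01% BSA, pH 7.5 Tris buffer. NADPH fluorescence (340/450 nm) read at 0 and 15 min.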

Experiment [2] concerns the target Phospholipid hydroperoxide glutathione peroxidase GPX4 (Homo sapiens) (UniProt P36969). Put plainly: Primary qHTS Assay for Inhibitors of Recombinant Selenoprotein Glutathione Peroxidase 4 (GPX4) (AID 1845192). Also: nearly all actives have a fitted effect of over 65% in size. As to activity change, negative = inhibition: series mostly up to about 50 µM; % is scaled to controls: 0 for no effect and ±100 for the full control effect. Summed up:
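GR-coupled assay: recombinant GPX4 preincubated 30 min with compound at room temperature; final 200 nM GPX4, 1 mM GSH, 0.5 mM cumene hydroperoxide, 0.5 mM NADPH, 100 nM GR, 0.01% BSA, pH 7.5 Tris. NADPH fluorescence (340/450 nm) read at 0 and 15 min.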

The target of experiment [3] is Luciferin 4-monooxygenase (Photinus pyralis) (UniProt P08659). Put plainly: Primary firefly luciferase (FLuc) qHTS assay for identification of artifact compounds. (AID 1845220). Also: nearly all actives have a fitted effect of over 60% in size. Also: potency is read from the fitted curve at half-maximal effect.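 As to activity change, negative = inhibition: series mostly up to about 54 µM; plate controls were DMSO vehicle for no effect and no enzyme for full effect.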 The gist of the method: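 D-luciferin and ATP (10 uM each, final) in Tris acetate buffer pH 7.6 were incubated with compounds for 15 min at room temperature. The reaction was started with 10 nM Photinus pyralis luciferase and luminescence read after 5 min. Percent inhibition was fitted to a 4-parameter Hill equation.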

A short description of experiment [4]: Primary fluorescence-based thiol-reactive (MSTI) qHTS assay for identification of artifact compounds. (AID 1845221). Also: nearly all actives have a fitted effect of over 65% in size. Also: potency is read from the fitted curve at half-maximal effect.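 As to activity change, negative = thiol reactive: series mostly up to about 54 µM; thiol-reactive compounds lower the probe fluorescence signal.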 The gist of the method:
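qHTS titration of compound; 4 uM MSTI, PBS pH 7.4, 2% DMSO; 1 h RT, dark; fluorescence 525/598 nm; normalized to Acetyl-MSTI and MSTI; 4-parameter Hill fit.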

Experiment [5] deals with Nanoluciferase (engineered Oplophorus gracilirostris luciferase). In words: Primary Nanoluciferase (NLuc) qHTS assay for identification of artifact compounds. (AID 1845222). Also: potency is read from the fitted curve at half-maximal effect.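 As to activity, negative = inhibition: series mostly up to about 54 µM; 0% = DMSO and -100% = no enzyme.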 The gist of the method:
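Diluted conditioned medium from NLuc-expressing S16 cells treated with compounds for 15 min at room temperature, then Nano-Glo substrate added; luminescence read after 5 min. Percent inhibition versus no-enzyme and DMSO controls fitted to 4-parameter Hill equation.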

Chain of Phospholipid hydroperoxide glutathione peroxidase GPX4 (Homo sapiens) (P36969 whole entry, looked up): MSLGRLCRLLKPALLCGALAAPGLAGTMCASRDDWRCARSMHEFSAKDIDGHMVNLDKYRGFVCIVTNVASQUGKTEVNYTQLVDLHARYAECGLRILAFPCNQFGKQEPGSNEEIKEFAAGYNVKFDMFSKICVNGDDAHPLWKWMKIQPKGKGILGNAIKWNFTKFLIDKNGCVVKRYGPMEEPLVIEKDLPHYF
Chain of Glutathione peroxidase 1 (Homo sapiens) (P07203 whole entry, looked up): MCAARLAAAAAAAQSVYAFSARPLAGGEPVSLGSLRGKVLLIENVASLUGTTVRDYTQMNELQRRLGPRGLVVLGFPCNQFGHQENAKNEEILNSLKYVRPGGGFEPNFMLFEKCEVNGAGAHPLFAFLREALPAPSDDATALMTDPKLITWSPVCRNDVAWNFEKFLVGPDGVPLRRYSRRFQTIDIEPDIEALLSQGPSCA

In the case of `C=C[C@]1(C)C[C@@H](OC(=O)CSC2C[C@H]3CC[C@@H](C2)N3C)[C@]2(C)[C@H](C)CC[C@]3(CCC(=O)[C@H]32)[C@@H](C)[C@@H]1O` (stereo not given in full), the Potency result in experiment [1], in experiment [2], in experiment [3], in experiment [4] and in experiment [5] was “inactive” each time.

`NCCCCN(Cc1nc2ccccc2[nH]1)[C@H]1CCCc2cccnc21`: the Potency result in experiment [1], in experiment [2], in experiment [3], in experiment [4] and in experiment [5] was “inactive” in each case.

For the compound `COC(=O)C1(C)CCCC2(C)c3ccc(C(C)C)cc3C(O)C(O)C12` (stereo not given), the Potency entry in experiment [1], in experiment [2], in experiment [3], in experiment [4] and in experiment [5] was “inactive” throughout.

With `CC1(C)CC[C@]2(C(=O)O[C@@H]3O[C@H](CO)[C@@H](O)[C@H](O)[C@H]3O)CC[C@]3(C)C(=CCC4[C@@]5(C)CC[C@H](O[C@@H]6O[C@H](C(=O)O)[C@@H](O)[C@H](O)[C@H]6OC6OC(CO)C(O)C(O)C6O)C(C)(C)C5CC[C@]43C)[C@@H]2C1` (stereo not given in full), the Potency result in experiment [1] and in experiment [2] was “inactive” in each case. In experiment [3], the activity change, negative = inhibition is 1.1% [at 11.6 µM]. Moreover, the activity change, negative = thiol reactive in experiment [4] was 43.7% [at 11.5 µM]. Also, the activity, negative = inhibition in experiment [5] is 0.31% [at 11.6 µM].

With `C=C1C[C@]23C[C@H]1CC[C@H]2[C@]1(C)CC[C@H](O)[C@@](C)(C(=O)O)[C@H]1[C@@H]3C(=O)O`, the Potency result in experiment [1], in experiment [2], in experiment [3], in experiment [4] and in experiment [5] was “inactive” each time.

For the compound `C[C@@H]1O[C@@H](O[C@H]2[C@H](O)[C@@H](O)[C@H](OC[C@H]3O[C@@H](OC(=O)[C@]45CCC(C)(C)C[C@H]4C4=CCC6[C@@]7(C)C[C@@H](O)[C@H](O)[C@@](C)(CO)C7[C@H](O)C[C@@]6(C)[C@]4(C)CC5)[C@H](O)[C@@H](O)[C@@H]3O)O[C@@H]2CO)[C@H](O)[C@H](O)[C@H]1O` (stereo not given in full), the Potency result in experiment [1] and in experiment [2] was “inactive” in each case. In addition, the activity change, negative = inhibition in experiment [3] is 0.345% [at 11.6 µM]. The activity change, negative = thiol reactive in experiment [4] is 224% [at 11.5 µM]. Besides, in experiment [5], the activity, negative = inhibition is 1.41% [at 11.6 µM].

In the case of `C=CC(C)(CCC=C(C)C)O[C@@H]1O[C@H](CO)[C@@H](O)[C@H](O)[C@H]1O` (stereo not given in full), the Potency result in experiment [1], in experiment [2], in experiment [3], in experiment [4] and in experiment [5] was “inactive” in each case.

Turning to `CC(=O)O[C@@H]1CC2C(C)(C)C(=O)C=C[C@]2(C)C2CC[C@]3(C)C(=CC(=O)[C@@H]3c3ccoc3)[C@@]21C` (stereo not given in full), the Potency result in experiment [1], in experiment [2], in experiment [3], in experiment [4] and in experiment [5] was “inactive” each time.

With H-DPPDPDRFYGMM-NH2, the Potency result in experiment [1], in experiment [2], in experiment [3], in experiment [4] and in experiment [5] was “inactive” in each case.

In the case of `C[C@@H]1[C@H]2[C@H](O[C@@H]3O[C@H](CO)[C@@H](O)[C@H](O)[C@H]3O)OC=C(C(=O)O)[C@H]2C[C@@H]1OC(=O)/C=C/c1ccc(O)cc1`, the Potency result in experiment [1], in experiment [2], in experiment [3] and in experiment [5] was “inactive” each time. Also, the Potency in experiment [4] was 10.3 µM (active).

Turning to `COc1ccc(S(=O)(=O)Nc2nc(-c3cccc([N+](=O)[O-])c3)cs2)cc1OC`, the Potency result in experiment [1], in experiment [2] and in experiment [3] was “inactive” each time. Also, the Potency in experiment [4] is 1.19 µM (active); in experiment [5], 9.53 µM (active).

For the compound `CC(=O)O[C@@H]1C(O)C[C@@]2(C)C(CC[C@@H](C)C23Cc2c(O)cc4c(c2O3)CNC4=O)C1(C)C` (stereo not given in full), the Potency entry in experiment [1], in experiment [2], in experiment [3], in experiment [4] and in experiment [5] was “inactive” throughout.

`Cc1ccc(-c2c(-c3nn(C)c4ncnc(N5CC[C@H](N6CCCCC6)C5)c34)cnn2C)cc1`: the Potency result in experiment [1], in experiment [2], in experiment [3], in experiment [4] and in experiment [5] was “inactive” each time.

For the compound `Nc1nc2c(nc(Sc3ccc(Cl)cc3)n2[C@@H]2O[C@@H]3COP(=O)(O)O[C@H]3[C@H]2O)c(=O)[nH]1`, the Potency entry in experiment [1], in experiment [2], in experiment [3], in experiment [4] and in experiment [5] was “inactive” in each case.

Turning to `CC1CC(=O)C2=C(O1)OC1(C)CCC3C(C)(C)C4OC4C(=O)C3(C)C1C2` (stereo not given), the Potency entry in experiment [1], in experiment [2], in experiment [3] and in experiment [5] was “inactive” in each case. In addition, the Potency in experiment [4] is 16.5 µM (active).

On to `O=C(/C=C/C=C/c1ccc2c(c1)OCO2)N1CCCCC1`, for which the Potency entry in experiment [1], in experiment [2], in experiment [4] and in experiment [5] was “inactive” each time. For the same compound, in experiment [3], the Potency was 10.7 µM (active).

`C/C(=C\CCC(C)CCO)C(=O)OC[C@H]1O[C@@H](O[C@@H]2OC=C(C(=O)O)[C@H]3CC[C@](C)(O)[C@@H]23)C(O)[C@@H](O)C1O` (stereo not given in full): the Potency result in experiment [1], in experiment [2], in experiment [3] and in experiment [5] was “inactive” throughout. In addition, the Potency in experiment [4] was 2.32 µM (active).

For `CC1(C)CC[C@]2(C(=O)O)CC[C@]3(C)C(=CCC4[C@@]5(C)CC[C@H](O[C@@H]6O[C@H](C(=O)O)[C@@H](O)[C@H](O[C@@H]7O[C@H](CO)[C@H](O)[C@H](O)[C@H]7O)[C@H]6O[C@@H]6O[C@H](CO)[C@@H](O)[C@H](O)[C@H]6O)C(C)(C)C5CC[C@]43C)[C@@H]2C1` (stereo not given in full), the Potency entry in experiment [1] and in experiment [2] was “inactive” each time. Besides, the activity change, negative = inhibition in experiment [3] was -14.9% [at 6.45 µM]. Also, the activity change, negative = thiol reactive in experiment [4] was 227% [at 6.41 µM]. Moreover, the activity, negative = inhibition in experiment [5] was -1.21% [at 6.45 µM].
